# PubChem BioAssay (Tox21)
# Inconclusive results are not listed. Values without a mark were called inactive. Calls of active or inactive are those of the source. Calls come from the whole dose curve; as a rule, active = well fitted cell-killing curve with a large enough effect in the repeat runs; inconclusive = weak or mixed curves, or effect the other way; inactive = flat fitted curve, though single readings scatter.
# Assay: qHTS assay to identify small molecule that activate the aryl hydrocarbon receptor (AhR) signaling pathway - cell viability counter screen (AID 743086); note: nearly all actives have a fitted effect of over 45% in size;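 for viability change, negative = cytotoxic: HepG2 liver cells carrying the AhR DRE luciferase reporter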
# Details: HepG2-AhR-luc viability, CellTiter-Fluor, 24 h; series mostly up to 70.3 µM; viability change, negative = cytotoxic: at the top concentration
# Text: U.S. Tox21 Program National Center for Advancing Translational Sciences [NCATS] NIH Chemical Genomics Center [NCGC] U.S. Environmental Protection Agency [EPA] National Institutes of Environmental Health Sciences [NIEHS] National Toxicology Program [NTP] U.S. Food and Drug Administration [FDA] Tox21 Assay overview: The Aryl hydrocarbon Receptor (AhR), a member of the family of basic helix-loop-helix transcription factors, is crucial to adaptive responses to environmental changes. AhR mediates cellular responses to environmental pollutants such as aromatic hydrocarbons through induction of phase I and II enzymes but also interacts with other nuclear receptor signaling pathways A cell based HepG2-AhR-luc assay (HG2L7.5c1 cell line, developed by Dr. Michael S. Denison, University of California at Davis) was used to assess the activation of AhR. HepG2 (human hepatocellular carcinoma) cells were stably transfected with an Ah receptor-responsive firefly luciferase reporter gene plasmid containing 20 dioxin responsive elements and luciferase reporter gene. Increased luciferase activity can be used to identify the compounds that induce AhR activation. The cytotoxicity of the compounds screened against the HepG2-AhR-luc cell line was tested in parallel by measuring the cell viability using CellTiter-Fluor assay in the same wells.
# Tox21 Assay Protocol Summary: 4000 cells in 5 uL/well were dispensed into white wall/solid bottom 1536-well plates using a Multidrop Combi (Thermo Fisher Scientific Inc., Waltham, MA) dispenser. After the assay plates were incubated at 37C for 5 h, 23 nL of compound or DMSO vehicle was transferred to the assay plates by a pintool station (Kalypsys, San Diego, CA). The plates were incubated at 37C for 24 hr. For cell viability measurement, 1 ul/well of CellTiter-Fluor reagent (Promega, Madison, WI) was added into the assay plates using a Flying Reagent Dispenser (FRD) (Aurora Discovery, CA),and then the assay plates were incubated at 37C for 30 min. The fluorescence intensity in the plates was measured using a ViewLux plate reader (PerkinElmer, Shelton, CT), followed by the addition of 4 uL of ONE-Glo Luciferase Assay reagent (Promega) using an FRD (Aurora Discovery). After the assay plates were incubated at room temperature for 30 min, luminescence intensity was measured using a ViewLux plate reader (Perkin Elmer).
# % is set by controls: 0 for no effect and ±100 for the full control effect; potency is the fitted concentration of half-maximal effect.
SMILES,"viability change, negative = cytotoxic",Potency
CC(=O)c1ccc2c(c1)N(CCCN(C)C)c1ccccc1S2,-3.57% [at 32.5 µM],–
O=C(O)c1ccc(S(=O)(=O)O)cc1C(=O)O,3.51%,–
C[N+](C)(C)CCOC(=O)CCC(=O)OCC[N+](C)(C)C,1.44%,–
Nc1cc(C(=O)O)c(O)c(S(=O)(=O)O)c1,0.742%,–
c1ccc(-c2ccccn2)nc1,-8.97%,–
CN1CCN(C(c2ccccc2)c2ccccc2)CC1,-3.36% [at 32.5 µM],–
CC(CC=O)c1ccccc1 (stereo not given),5.97%,–
O=C(O)C(S)C(S)C(=O)O (stereo not given),-1.96%,–
CC(C)(COC(=O)c1ccccc1)COC(=O)c1ccccc1,6.39%,–
CNCCCN1c2ccccc2CCc2ccccc21,-24.8% [at 32.5 µM],–
O=C(Nc1ccccc1)c1ccccc1O,-9.17%,–
c1cc(CCCc2ccncc2)ccn1,0.0071%,–
Cn1c(=O)cc(Oc2ccc(F)cc2F)c2cnc(NCC(C)(C)O)nc21,-3.44%,–
Nc1ccc(S(=O)(=O)Nc2ccccc2)cc1,0.714%,–
Cc1nn(C)c(Oc2ccccc2)c1/C=N/OCc1ccc(C(=O)OC(C)(C)C)cc1,1.81%,–
CCCCO,–,inactive
CCCCCCCCCCCC(=O)OC[C@@H](O)[C@H]1OC[C@H](OCCO)[C@H]1OCCO,8.31%,–
NC(=O)C(c1ccccc1)(c1ccccc1)[C@@H]1CCN(CCc2ccc3c(c2)CCO3)C1,-24.6%,–
NCCCN1CCOCC1,-0.148%,–
CCCCCCCCCCCc1ccccc1,4.1%,–

SMILES,"viability change, negative = cytotoxic",Potency
Cc1[nH]c(C)c(Cl)c(=O)c1Cl,-6.27%,–
CCCCC/C=C\C/C=C\CCCCCCCC(=O)NC(C)c1ccccc1 (stereo not given),-3.38%,–
O=C(OCCCCCCOC(=O)c1ccccc1)c1ccccc1,-12.6%,–
S=C([S-])NCCNC(=S)[S-].[Mn+2],-1.26%,–
C#C[C@]1(O)CC[C@H]2[C@@H]3CCc4cc(OC5CCCC5)ccc4[C@H]3CC[C@@]21C,-4.4%,–
CCCCCCCCO[C@@H]1O[C@H](CO)[C@@H](O)[C@H](O)[C@H]1O,10.2%,–
CCCCC(CC)COC(=O)CCCCCCCCC(=O)OCC(CC)CCCC (stereo not given),-0.514%,–
C[C@H]1C[C@H]2[C@@H]3CCC4=CC(=O)C=C[C@]4(C)[C@@]3(Cl)[C@@H](O)C[C@]2(C)[C@@]1(O)C(=O)CO,-6.6%,–
C[N+]1(CC2COC(c3ccccc3)(C3CCCCC3)O2)CCCCC1 (stereo not given),2.21%,–
CN1CCC(=C2c3ccccc3Sc3ccccc32)CC1,–,29.8 µM (active)
CC(C)C[C@H]1C(=O)N2CCC[C@H]2[C@]2(O)O[C@](NC(=O)[C@@H]3C=C4c5cccc6[nH]c(Br)c(c56)C[C@H]4N(C)C3)(C(C)C)C(=O)N12,–,26.6 µM (active)
CO[C@@H]1[C@H](OC(=O)/C=C/C=C/C=C/C=C/C(=O)O)CC[C@]2(CO2)[C@H]1[C@@]1(C)O[C@@H]1CC=C(C)C,–,inactive
CCOC(=O)Cc1cccc2ccccc12,7.07%,–
Clc1ccc(Cn2c(CN3CCCC3)nc3ccccc32)cc1,-21.4% [at 32.5 µM],–
O=P(O)(OCc1ccccc1)OCc1ccccc1,10.6%,–
CC[N+](C)(CC)CCOC(=O)C(O)(c1ccccc1)C1CCCCC1 (stereo not given),-1.57%,–
CCOc1ccc(N)c([N+](=O)[O-])c1,-2.53%,–
CN(C)CCCN1c2ccccc2Sc2ccccc21,-18.1% [at 32.5 µM],–
CCn1cc(C(=O)O)c(=O)c2cnc(N3CCNCC3)nc21,12.4% [at 32.5 µM],–
COS(=O)(=O)C(F)(F)F,3.33% [at 95 µM],–
